Source: PubChem BioAssay (National Center for Advancing Translational Sciences (NCATS))
Shown is part of a subset that was picked to be rich in hits.
a7 integrin act – qHTS for Activators of Integrin-Mediated Alleviation for Muscular Dystrophy; alpha7betagal myoblasts, beta-gal FDG fluorescence, 48 h; Potency, µM (doses to about 38.3 µM), without a hit: at the highest dose activation, hits mostly activators; 350,000 tested, 0.064% active; AID 624291, 2012;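 also: potency is read from the fitted curve at half-maximal effect; 100% = response of the positive control SU9516; nearly all actives have a fitted effect of over 60% in size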
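Alpha7betagal+/- myoblasts (passage 13) were plated 16-24 hr, then exposed to compounds (1:260 dilution of DMSO stock) for 48 hours at 37C. After MPER lysis, β-galactosidase reporter activity was read as FDG fluorescence (ex 480/em 540) after 30 minutes.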
RORgamma inh – qHTS for inhibitors of ROR gamma transcriptional activity; Drosophila S2 Gal4-RORgamma UAS-luciferase reporter, 20 h; 310,000 tested, 5.4% active; Potency, µM (top dose mostly 53.6 µM), without a hit: at the highest dose activity change, negative = inhibition, most hits filed as inhibitors; also: potency is read from the fitted curve at half-maximal effect; % is scaled to controls: 0 for no effect and ±100 for the full control effect; nearly all actives have a fitted effect of over 60% in size
Target sequence (P51450 whole entry, looked up, the tested form may be a part): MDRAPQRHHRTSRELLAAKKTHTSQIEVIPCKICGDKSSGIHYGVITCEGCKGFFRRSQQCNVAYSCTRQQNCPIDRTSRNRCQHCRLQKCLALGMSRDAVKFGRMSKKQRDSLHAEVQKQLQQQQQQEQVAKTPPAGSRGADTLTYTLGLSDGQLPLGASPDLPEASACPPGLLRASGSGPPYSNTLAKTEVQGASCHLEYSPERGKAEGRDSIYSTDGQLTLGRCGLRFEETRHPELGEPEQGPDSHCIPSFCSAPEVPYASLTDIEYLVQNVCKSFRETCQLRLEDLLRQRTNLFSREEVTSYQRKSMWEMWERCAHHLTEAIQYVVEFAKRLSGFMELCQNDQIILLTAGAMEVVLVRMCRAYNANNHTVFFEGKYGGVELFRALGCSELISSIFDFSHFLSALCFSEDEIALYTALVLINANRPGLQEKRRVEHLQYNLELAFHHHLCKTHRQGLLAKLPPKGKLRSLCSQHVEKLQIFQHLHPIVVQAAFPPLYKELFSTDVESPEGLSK
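Compounds are pin-transferred onto Drosophila Schneider cells expressing a copper-inducible Gal4–ROR gamma transactivation domain fusion. After 1 hr, copper sulfate is added to 700 uM final; luciferase is read 20 hr later.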
VP16 counter – VP16 counterscreen qHTS for inhibitors of ROR gamma transcriptional activity | 310,000 tested, 3.5% active | Potency, µM (doses to about 53.6 µM), for inactives: at the top dose activity, negative = inhibition, most hits filed as inhibitors | Drosophila S2 Gal4-VP16 UAS-luciferase, luminescence, 20 h;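 also: Gal4-VP16 expression switched on by copper sulfate through the metallothionein promoter; potency is read from the fitted curve at half-maximal effect; % is scaled to controls: 0 for no effect and ±100 for the full control effect; nearly all actives have a fitted effect of over 50% in size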
ERG-DNA inh – qHTS for Small Molecule Inhibitors of the ERG Ets/DNA interaction; 370,000 tested, 0.028% active; AID 624246, 2012; Potency, µM (titrated, usually from 76.9 µM), for the others: top-dose FP activity, negative = inhibition, hits mostly inhibitors; Transcriptional regulator ERG (Homo sapiens), P11308; fluorescence polarization, His-ERG Ets domain / labelled DNA; active = well fitted inhibition curve with a large enough effect in the polarisation, with a control signal flat; inconclusive = small, poorly fitted or top-dose-only effect, or effect the other way, or a change in a side signal; inactive = no such curve, though single readings can be large or run the other way; the % refers to the polarisation;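 also: polarization taken with two DNA probes labelled with fluorescein and Texas red; potency is read from the fitted curve at half-maximal effect; % of control where 0% means no effect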
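His-tagged ERG Ets domain (1 uM in the protein solution; 300mM KCl, 50mM Tris-HCl, 1mM EDTA, 1mM DTT, pH 7.5) received compound, then a probe mix of 5 nM fluorescein-DNA and 100nM Texas-615-DNA. Fluorescence polarization was read for both dyes.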
Giardia killer – Small Molecules that selectively kill Giardia lamblia: qHTS; Giardia lamblia trophozoite viability; 340,000 tested, 0.15% active; activity change, % at 7.66 µM, hits read low; in the data active = activity change below about -80%; inconclusive = between about -30% and that limit;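 also: parasites exposed to compound for two days anaerobically before the ATP read; % is scaled to controls: 0 for no effect and ±100 for the full control effect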
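Luminescent ATP signal served as the viability read-out, measured 15-30 min after adding ATP detection reagent to trophozoites that had been incubated with compounds for 48 hrs at 37 deg C anaerobically at 100 cells/well.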
* marks the source's active call; other numbers are inactive results; [ ] = remark or other dose. Unless noted, calls follow the shape of the dose curve; as a rule, active = well fitted curve in the direction sought with a large enough effect; inconclusive = small, poorly fitted or top-dose-only effect, or another doubt; inactive = no such curve, though single readings can be large; an effect the other way counts as inactive or inconclusive.

For CC(=O)Nc1ccc(NC(=O)c2ccc(S(=O)(=O)N(C)c3ccccc3)cc2)cc1 the results were a7 integrin act -8%, ERG-DNA inh 2% and Giardia killer 6.
Screening CCN1C(=O)[C@H]2[C@H]3[C@H](O)[C@H](O)C/C(=N/O[C@@H](C)c4cn([C@H](CO)Cc5ccccc5)nn4)[C@@H]3CC[C@@H]2C1=O returned RORgamma inh 4%[10 µM] and VP16 counter -1%[10 µM].
`CC(C)(C)NC(=S)Nc1ccc(Nc2ccccc2)cc1` gave a7 integrin act -51%, RORgamma inh 1.8µM*, VP16 counter 7.1µM*, ERG-DNA inh -1% and Giardia killer 20.
For O=C(NCc1ccc(/C=N\NC(=O)C(=O)Nc2ccccc2Br)o1)C(=O)Nc1ccccc1 the results were a7 integrin act inconclusive, RORgamma inh 11µM*, VP16 counter inconclusive, ERG-DNA inh 9% and Giardia killer -8.
For S=C(NCC(c1cccnc1)N1CCOCC1)NC1CCCCC1 (stereo not drawn) the results were a7 integrin act -9%, RORgamma inh -15%, VP16 counter -7%, ERG-DNA inh -12% and Giardia killer -12.
`Cn1c2c(c(=O)n(C)c1=O)CN(CCc1ccccc1)CN2` gave a7 integrin act 13%, RORgamma inh -30%, VP16 counter 2%, ERG-DNA inh 0% and Giardia killer -18.
`S=C(NCCCN1CCOCC1)NC1CC1` gave a7 integrin act 2%, RORgamma inh -10%, VP16 counter 6%, ERG-DNA inh -13% and Giardia killer -10.
For CC(C)CNC(=S)NC(=O)c1ccc(F)cc1 the results were a7 integrin act -12%, RORgamma inh 7.9µM*, VP16 counter inconclusive, ERG-DNA inh -2% and Giardia killer -3.
`Cc1ccc(-c2nnc(NC(=O)c3ccc([N+](=O)[O-])o3)o2)c(C)c1` gave a7 integrin act -2%, ERG-DNA inh 10% and Giardia killer -81*.
For COc1cccc(/C=C2\SC(=S)N(CCCC(=O)N3CCCCC3CCO)C2=O)c1 (stereo not drawn) the results were a7 integrin act -34%, RORgamma inh 3.5µM*, VP16 counter 2.8µM*, ERG-DNA inh 17% and Giardia killer 10.
For CCCCN1C(=S)NC[C@@H]1c1ccccc1 the results were a7 integrin act 14%, RORgamma inh 2.8µM*, VP16 counter 13µM*, ERG-DNA inh -1% and Giardia killer 8.
`CC1=NN(C(=O)Cn2nc([N+](=O)[O-])cc2C)C(O)(C(F)(F)F)C1` (stereo not drawn) gave a7 integrin act 11%, RORgamma inh 10µM*, VP16 counter inconclusive, ERG-DNA inh 1% and Giardia killer 6.
`CN(C)C(=O)c1cc(C(=O)c2ccc(F)cc2C(F)(F)F)c[nH]1` gave a7 integrin act 3%, RORgamma inh inconclusive, VP16 counter -6%, ERG-DNA inh 1% and Giardia killer -2.
`CCCCc1ccc(NC(=S)NCCc2ccc(S(N)(=O)=O)cc2)cc1` gave a7 integrin act -10%, RORgamma inh inconclusive, VP16 counter 8.9µM*, ERG-DNA inh 4% and Giardia killer -4.
`CN1CCN(C(=S)NC(=O)c2ccco2)CC1` gave a7 integrin act 21%, RORgamma inh 3.5µM*, VP16 counter 14µM*, ERG-DNA inh 3% and Giardia killer 7.
Screening CCOc1ccc2c(c1)C(=NNC(=O)c1ccncc1)c1cc(OCC)ccc1-2 returned a7 integrin act -63%, RORgamma inh 1.1µM*, VP16 counter 0.89µM*, ERG-DNA inh 13% and Giardia killer -5.
`CC(C)Oc1ccc(CCC(=O)N/N=C/c2ccncc2)cc1` gave a7 integrin act -12%, RORgamma inh 20µM*, VP16 counter -6%, ERG-DNA inh -15%[15.4 µM] and Giardia killer 2.
Screening COc1cccc(-n2c(Cc3cc(=O)[nH]c(=O)[nH]3)nnc2SCc2cccc(C(F)(F)F)c2)c1 returned a7 integrin act 0%, RORgamma inh 36%, VP16 counter -1%, ERG-DNA inh 4% and Giardia killer -3.
CC(=O)c1cccc(NC(=O)CSc2ncc3c(n2)-c2cc(Cl)ccc2N(Cc2ccccc2)S3(=O)=O)c1 was read as ERG-DNA inh 13%.
`Cc1c(CC(=O)N2CCC(C(N)=O)CC2)c(=O)oc2cc3c(cc12)CCC1(CCCCC1)O3` gave a7 integrin act 14%, RORgamma inh 38%, VP16 counter 0%, ERG-DNA inh 6% and Giardia killer 1.
For CCOC(=O)C1=C(C)NC(=O)NC1c1ccc([N+](=O)[O-])o1 (stereo not drawn) the results were a7 integrin act -7%, RORgamma inh -2%, VP16 counter 6%, ERG-DNA inh -8% and Giardia killer inconclusive.
`CN1CCN(C(c2ccc(C(F)(F)F)cc2)c2ccc3cccnc3c2O)CC1` (stereo not drawn) gave a7 integrin act -31%, RORgamma inh 3.2µM*, VP16 counter 1.6µM*, ERG-DNA inh -15% and Giardia killer 9.
Screening FC(F)OC(Cl)C(F)(F)F (stereo not drawn) returned RORgamma inh 3% and VP16 counter 7%.
`CCOc1ccc(C(=O)CSCCC(=O)O)cc1` gave a7 integrin act 4%, RORgamma inh 0.28µM*, VP16 counter 0.32µM*, ERG-DNA inh -10% and Giardia killer -17.
`O=C(O)c1ccccc1NC(=O)C(c1ccccc1)c1ccccc1` gave a7 integrin act -12%, ERG-DNA inh 6% and Giardia killer 0.
Screening CCN(c1ccccc1)S(=O)(=O)c1ccc(C(=O)Nc2nnc(C3CC3)o2)cc1 returned a7 integrin act -42%, RORgamma inh 0.25µM*, VP16 counter 0.56µM*, ERG-DNA inh -3% and Giardia killer 12.
`CCN(CC)c1ccc(/C=c2\sc3nnc(-c4ccccc4Cl)n3c2=O)cc1` gave a7 integrin act -26%, RORgamma inh 4%, VP16 counter 12%, ERG-DNA inh 38% and Giardia killer 3.
For COc1ccc(/C=N/Nc2nc(-c3cccnc3)nc3ccccc23)cc1OC the results were a7 integrin act 24%, RORgamma inh -11%, VP16 counter -9%, ERG-DNA inh 1% and Giardia killer 2.
For CCOC(=O)c1c(NC(=S)Nc2cccnc2)sc(C)c1C the results were a7 integrin act -201%, RORgamma inh 13µM*, VP16 counter inconclusive, ERG-DNA inh -4% and Giardia killer 5.
Screening COc1cnc(-c2ccccn2)nc1Sc1ccc(C)cc1 returned a7 integrin act -44%, RORgamma inh 1.1µM*, VP16 counter 10µM*, ERG-DNA inh 5% and Giardia killer -21.
Screening CN(C(=O)CSc1nc2c(c(=O)[nH]1)CCCC2)c1ccccc1 returned ERG-DNA inh 5%.
